# Measured values as given in PubChem BioAssay AID1209 (Sanford-Burnham Center for Chemical Genomics, 2008).
# The whole screen tested about 190,000 compounds, of which about 810 (0.43%) were called active. Cut-off read from the data, not from the text of the source: active = inhibition above about 50%; inactive = the rest. The sample as a whole holds a higher share of actives than the screen did.
# Target: Mannose-6-phosphate isomerase (Homo sapiens) (UniProt P34949)
# Assay: MPI enzyme activity inhibition – biochemical, fluorescence intensity, coupled assay, primary screen (AID 1209);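 note: plate controls were DMSO vehicle for no effect and wells lacking substrate for full effect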
# Details: purified PMI enzyme, at 20 µM, active compounds read high
# Chain of Mannose-6-phosphate isomerase (Homo sapiens) (P34949 whole entry, looked up): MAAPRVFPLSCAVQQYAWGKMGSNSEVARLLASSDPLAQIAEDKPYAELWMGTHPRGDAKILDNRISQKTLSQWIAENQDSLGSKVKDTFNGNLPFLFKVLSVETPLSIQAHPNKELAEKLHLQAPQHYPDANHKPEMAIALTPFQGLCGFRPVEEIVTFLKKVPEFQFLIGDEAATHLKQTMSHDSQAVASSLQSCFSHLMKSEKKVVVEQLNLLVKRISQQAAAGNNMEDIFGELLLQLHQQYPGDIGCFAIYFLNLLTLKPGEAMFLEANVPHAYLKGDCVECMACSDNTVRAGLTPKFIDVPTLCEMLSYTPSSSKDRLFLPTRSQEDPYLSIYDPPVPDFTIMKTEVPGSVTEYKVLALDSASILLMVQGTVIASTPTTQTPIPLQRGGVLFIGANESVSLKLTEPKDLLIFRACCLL
row,SMILES,inhibition
1,CSCCC(N=Cc1c(O)n(-c2ccc(F)cc2)c(=O)[nH]c1=O)C(=O)OC(C)(C)C (stereo unspecified),12.2% (inactive)
2,C#CCN1C(=O)C2(C(C#N)=C(N)OC(C)=C2C(=O)OCc2ccccc2)c2ccccc21 (stereo unspecified),51.6% (active)
3,COc1cc2c(cc1O)C[C@H]1NCCc3cc4c(c-2c31)OCO4,6.6% (inactive)
4,Cc1ccc(NC2=NCCCS2)c(C)c1C,12.6% (inactive)
5,C/C(=N\N1CCCCC1c1cccnc1)c1c(O)n(C2CCCCC2)c(=S)[nH]c1=O (stereo unspecified),5.8% (inactive)
6,C=CCN1C(=O)/C(=C/c2cc(C)n(-c3ccccn3)c2C)C(=O)NC1=S,-25.6% (inactive)
7,CCOC(=O)C1=C(C)OC(N)=C(C#N)C12C(=O)N(C)c1ccccc12 (stereo unspecified),5.2% (inactive)
8,CCOC(=O)c1c(C)n(Cc2ccccc2)c2ccc(OCC(O)Cn3nc(C)nc3C)cc12 (stereo unspecified),15.7% (inactive)
9,CCN(CC)CCCN=Cc1c(O)n(CCc2ccc(OC)c(OC)c2)c(=O)[nH]c1=O,-10.4% (inactive)
10,O=C(NC1(C(F)(F)F)Oc2ccccc2O1)N1CCC2(CC1)OCCO2,32.9% (inactive)
11,C=CCN1C(=O)/C(=C/c2cc(C)n(-c3cccnc3)c2C)C(=O)NC1=S,50.2% (active)
12,O=C1C(=O)c2cccc3cccc1c23,17.2% (inactive)
13,C=CCOC(=O)C1=C(C)OC(N)=C(C#N)[C@@]12C(=O)N(CC(N)=O)c1ccccc12,-6.8% (inactive)
14,COc1cc(CN2CC3CC(C2)c2cccc(=O)n2C3)cc(OC)c1OC (stereo unspecified),-1.2% (inactive)
15,CNC(C(=O)c1ccccc1)C(OC)c1ccc(C)cc1 (stereo unspecified),-37.6% (inactive)
16,O=C1NC(=S)N(c2ccc(Br)cc2)C(=O)/C1=C/N1CCN(C(=O)c2ccco2)CC1,25.8% (inactive)
17,CCOC(=O)c1c(C)n(Cc2ccccc2)c2ccc(OCC(O)CN3C(=O)CNC3=O)cc12 (stereo unspecified),60.1% (active)
18,Cc1cc(Oc2ccc(C(F)(F)F)cc2[N+](=O)[O-])c2c3c(c(=O)oc2c1)CCC3,-1.9% (inactive)
19,CS(=O)(=O)N1CCN(C(=N)N[N+](=O)[O-])CC1,-5.1% (inactive)
20,Cc1cc(C=C2C(=O)N(C)C(=S)N(C)C2=O)c(C)n1-c1cccnc1,59.6% (active)
21,Cc1cc(N2C(=O)CC(N3CCC(n4c(=O)[nH]c5ccccc54)CC3)C2=O)no1 (stereo unspecified),6.9% (inactive)

row,SMILES,inhibition
1,Cc1ccc(N2C(=O)/C(=C/N3CCN(C(=O)c4ccco4)CC3)C(=O)NC2=S)cc1C,37.6% (inactive)
2,CNC(=O)OCc1n(C)cc[n+]1C,20.7% (inactive)
3,Cc1cccc(N2C(=O)/C(=C/N3CCN(C(=O)c4ccco4)CC3)C(=O)NC2=S)c1,55.5% (active)
4,CCOC(=O)C(NC(=O)C(Cc1ccc(N(CCCl)CCCl)cc1)NC(C)=O)C(C)C (stereo unspecified),-44.3% (inactive)
5,CCOC(=O)c1c(C)n(Cc2ccccc2)c2ccc(OCC(O)Cn3nc(C)cc3C)cc12 (stereo unspecified),16.3% (inactive)
6,O=C(NC1(C(F)(F)F)Oc2ccc(Cl)cc2O1)N1CCC2(CC1)OCCO2 (stereo unspecified),79.1% (active)
7,Cc1cc(C=C2C(=O)N(C)C(=O)N(C)C2=O)c(C)n1-c1ccccc1,-25.1% (inactive)
8,O=C(NC(=O)N1CCC2(CC1)OCCO2)c1ccc(Cl)cc1,10.2% (inactive)
9,CCN(CC)c1ccc(N=Cc2c(O)n(CCc3ccc(OC)c(OC)c3)c(=O)[nH]c2=O)cc1,50% (active)
10,O=C(CNC(=O)c1cccc(Cl)c1)Nc1ccc(Br)cc1C(=O)c1ccccc1,17.1% (inactive)
11,Nc1ccc(Cl)cc1C(=O)c1ccccc1Cl,5.4% (inactive)
12,O=C1C=Cc2ccccc2C1=O,79.1% (active)
13,CCN(CC)P(c1n(C)cc[n+]1C)N(CC)CC,54.3% (active)
14,Cc1cc(/C=C2/C(=O)NC(=O)N(C)C2=O)c(C)n1-c1ccccc1,2.6% (inactive)
15,CCn1cc(CN2CCCC(C(=O)c3cccc(OC)c3)C2)c(C)n1 (stereo unspecified),13% (inactive)
16,CC(=O)Nc1ccccc1C(=O)OCc1ccc(F)cc1,1.8% (inactive)
17,CN(C)C(=O)OCc1n(C)cc[n+]1C,-9.3% (inactive)
18,O=C1C(=O)c2ccccc2-c2ccccc21,25.8% (inactive)
19,CCN(CC)c1ccc(N=Cc2c(O)n(CCC3=CCCCC3)c(=O)[nH]c2=O)cc1,24.6% (inactive)
20,Cc1ccnc(-n2c(C)cc(C=C3C(=O)N(C)C(=S)N(C)C3=O)c2C)c1,23.1% (inactive)
